Experimental data published in PubChem BioAssay AID1159580 (chemical genetic matrix, 2015).
Several values for one entry are separate records, joined by “and”; a condition that tells them apart may be missing. Equal values may be shown once. Screen size: about 5,500 compounds; about 2,000 (36%) were called active. Roughly 18% stayed inconclusive and do not appear here. Cut-off read from the data, not from the text of the source: active = normalized growth mostly below about 0.91 (no sharp cut-off); inconclusive = no clear call, values can overlap the other calls; inactive = mostly above about 0.92. This is one part of the list.

Test: chemical genetic growth profiling, strain panel (AID 1159580);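 note: tested at 20 µM; growth read once vehicle control cultures reached saturation at 30 °C; 1 = growth at the plate median or of vehicle wells; lower values mean less growth of the strain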
Conditions: growth OD

Measured: normalized growth

O=C(O)c1cc(=O)c2ccc(Cl)cc2[nH]1
inactive: S. cerevisiae deletion strains, locus YJR043C, strain POL32, active compounds read low 1.03 | S. cerevisiae deletion strains, locus YJR075W, strain HOC1, active compounds read low 1.02 and 1 | S. cerevisiae deletion strains, locus YKL009W, strain mrt4, active compounds read low 0.99 | S. cerevisiae deletion strains, locus YKL068W, active compounds read low 0.995 | S. cerevisiae deletion strains, locus YKL085W, strain MDH1 (second series), active compounds read low 0.982 | S. cerevisiae deletion strains, locus YKL085W, strain MDH1, active compounds read low 0.982 | S. cerevisiae deletion strains, locus YKL160W, strain elf1, active compounds read low 1.05 | S. cerevisiae deletion strains, locus YKL190W, strain CNB1, active compounds read low 1.01 | S. cerevisiae deletion strains, locus YKR001C, strain vps1, active compounds read low 0.998 | S. cerevisiae deletion strains, locus YKR026C, strain gcn3, active compounds read low 1.01 | S. cerevisiae deletion strains, locus YKR091W, strain srl3, active compounds read low 1.01 | S. cerevisiae deletion strains, locus YLL001W, strain dnm1, active compounds read low 1.02 | S. cerevisiae deletion strains, locus YLL026W, active compounds read low 1.02 | S. cerevisiae deletion strains, locus YLL041C, strain sdh2, active compounds read low 1.03 | S. cerevisiae deletion strains, locus YLR027C, strain aat2, active compounds read low 1.03 | S. cerevisiae deletion strains, locus YLR039C, strain RIC1, active compounds read low 1.02 | S. cerevisiae deletion strains, locus YLR058C, strain SHM2, active compounds read low 1.02 | S. cerevisiae deletion strains, locus YLR102C, strain apc9, active compounds read low 0.986 | S. cerevisiae deletion strains, locus YLR221C, strain rsa3, active compounds read low 0.988 | S. cerevisiae deletion strains, locus YLR258W, strain gsy2, active compounds read low 1.03 | S. cerevisiae deletion strains, locus YLR262C, strain YPT6 (second series), active compounds read low 1 | S. cerevisiae deletion strains, locus YLR262C, strain YPT6, active compounds read low 1.05 | S. cerevisiae deletion strains, locus YLR268W, strain sec22, active compounds read low 0.986 | S. cerevisiae deletion strains, locus YLR320W, strain mms22, active compounds read low 1.01 | S. cerevisiae deletion strains, locus YLR330W, strain CHS5, active compounds read low 1.01 | S. cerevisiae deletion strains, locus YLR342W, strain FKS1 (second series), active compounds read low 0.957 | S. cerevisiae deletion strains, locus YLR342W, strain FKS1, active compounds read low 1.02 | S. cerevisiae deletion strains, locus YLR357W, strain rsc2, active compounds read low 1.02 | S. cerevisiae deletion strains, locus YLR370C, strain arc18, active compounds read low 1.02 | S. cerevisiae deletion strains, locus YLR371W, strain rom2, active compounds read low 0.984 | S. cerevisiae deletion strains, locus YLR384C, strain iki3, active compounds read low 1.01 | S. cerevisiae deletion strains, locus YLR418C, strain cdc73, active compounds read low 0.974 | S. cerevisiae deletion strains, locus YML016C, strain PPZ1, active compounds read low 1.02 | S. cerevisiae deletion strains, locus YML032C, strain rad52, active compounds read low 0.996 | S. cerevisiae deletion strains, locus YML120C, strain ndi1, active compounds read low 1.01 | S. cerevisiae deletion strains, locus YML124C, strain tub3, active compounds read low 0.998 | S. cerevisiae deletion strains, locus YMR058W, strain fet3, active compounds read low 1.01 | S. cerevisiae deletion strains, locus YMR078C, strain ctf18, active compounds read low 0.987 | S. cerevisiae deletion strains, locus YMR125W, strain sto1, active compounds read low 1.01 | S. cerevisiae deletion strains, locus YMR129W, active compounds read low 1.01 | S. cerevisiae deletion strains, locus YMR205C, strain PFK2, active compounds read low 1.03 | S. cerevisiae deletion strains, locus YMR223W, strain ubp8, active compounds read low 0.968 | S. cerevisiae deletion strains, locus YMR231W, strain pep5, active compounds read low 1.01 | S. cerevisiae deletion strains, locus YMR263W, strain SAP30, active compounds read low 1.03 | S. cerevisiae deletion strains, locus YMR307W, strain GAS1, active compounds read low 0.978 | S. cerevisiae deletion strains, locus YNL067W, strain RPL9B, active compounds read low 1.03 | S. cerevisiae deletion strains, locus YNL071W, strain lat1, active compounds read low 1.01 | S. cerevisiae deletion strains, locus YNL128W, strain TEP1, active compounds read low 1.03 | S. cerevisiae deletion strains, locus YNL153C, strain GIM3, active compounds read low 1.04 | S. cerevisiae deletion strains, locus YNL175C, strain NOP13, active compounds read low 1.01 | S. cerevisiae deletion strains, locus YNL197C, strain WHI3, active compounds read low 1.02 | S. cerevisiae deletion strains, locus YNL209W, strain ssb2, active compounds read low 1.01 | S. cerevisiae deletion strains, locus YNL224C, strain SQS1, active compounds read low 1 | S. cerevisiae deletion strains, locus YNL233W, strain BNI4, active compounds read low 1.03 | S. cerevisiae deletion strains, locus YNL248C, strain rpa49, active compounds read low 1.08 | S. cerevisiae deletion strains, locus YNL250W, strain rad50, active compounds read low 0.982 | S. cerevisiae deletion strains, locus YNL271C, strain bni1, active compounds read low 0.992 | S. cerevisiae deletion strains, locus YNL298W, strain CLA4, active compounds read low 0.999 | S. cerevisiae deletion strains, locus YNL307C, strain MCK1, active compounds read low 0.988 | S. cerevisiae deletion strains, locus YNL322C, strain KRE1 (second series), active compounds read low 1.06 | S. cerevisiae deletion strains, locus YNL322C, strain KRE1, active compounds read low 1.01 and 1.02 | S. cerevisiae deletion strains, locus YNR049C, strain mso1, active compounds read low 1 | S. cerevisiae deletion strains, locus YNR052C, strain pop2, active compounds read low 0.99 | S. cerevisiae deletion strains, locus YOL006C, strain TOP1, active compounds read low 1.11 | S. cerevisiae deletion strains, locus YOL012C, strain htz1 1.2 | S. cerevisiae deletion strains, locus YOL147C, strain pex11, active compounds read low 0.994 | S. cerevisiae deletion strains, locus YOR001W, strain rrp6, active compounds read low 0.96 | S. cerevisiae deletion strains, locus YOR061W, strain CKA2, active compounds read low 1.01 | S. cerevisiae deletion strains, locus YOR069W, strain VPS5, active compounds read low 1.01 | S. cerevisiae deletion strains, locus YOR070C, strain gyp1, active compounds read low 1.01 | S. cerevisiae deletion strains, locus YOR080W, strain dia2, active compounds read low 1 | S. cerevisiae deletion strains, locus YOR083W, strain WHI5 (second series), active compounds read low 0.989 | S. cerevisiae deletion strains, locus YOR083W, strain WHI5, active compounds read low 1.05 | S. cerevisiae deletion strains, locus YOR106W, strain vam3, active compounds read low 1.05 | S. cerevisiae deletion strains, locus YOR136W, strain idh2, active compounds read low 0.987 | S. cerevisiae deletion strains, locus YOR144C, strain elg1, active compounds read low 0.984 | S. cerevisiae deletion strains, locus YOR184W, strain ser1, active compounds read low 0.985 | S. cerevisiae deletion strains, locus YOR265W, strain rbl2, active compounds read low 1 | S. cerevisiae deletion strains, locus YOR270C, strain vph1, active compounds read low 1.04 | S. cerevisiae deletion strains, locus YOR290C, strain snf2, active compounds read low 1.06 | S. cerevisiae deletion strains, locus YOR316C, strain cot1, active compounds read low 0.994 | S. cerevisiae deletion strains, locus YPL051W, strain arl3, active compounds read low 1.01 | S. cerevisiae deletion strains, locus YPL055C, strain LGE1, active compounds read low 1.07 | S. cerevisiae deletion strains, locus YPL078C, strain atp4, active compounds read low 1.06 | S. cerevisiae deletion strains, locus YPL106C, strain sse1, active compounds read low 1.06 | S. cerevisiae deletion strains, locus YPL240C, strain hsp82, active compounds read low 1.02 | S. cerevisiae deletion strains, locus YPL241C, strain CIN2, active compounds read low 1.01 | S. cerevisiae deletion strains, locus YPR119W, strain clb2, active compounds read low 0.989 | S. cerevisiae deletion strains, locus YPR141C, strain kar3, active compounds read low 0.99 | S. cerevisiae deletion strains, locus YPR163C, strain tif3, active compounds read low 0.986 | S. cerevisiae deletion strains, locus YPR167C, strain met16, active compounds read low 0.989 | S. cerevisiae deletion strains, strain wtn01, active compounds read low 0.98 | S. cerevisiae strains, strain wild type, active compounds read low 1.02
